# D2 ag-1: activates the human D2 dopamine receptor; DiscoveRx PathHunter D2 beta-arrestin, luminescence, 90 min; 100% = 57 uM dopamine signal; P14416; 360,000 compounds, 0.084% hits; activation, % (no concentration beside the values); in the data active means activation above about 40%; inconclusive means between about 15% and that limit
# Target sequence (P14416 whole entry, looked up): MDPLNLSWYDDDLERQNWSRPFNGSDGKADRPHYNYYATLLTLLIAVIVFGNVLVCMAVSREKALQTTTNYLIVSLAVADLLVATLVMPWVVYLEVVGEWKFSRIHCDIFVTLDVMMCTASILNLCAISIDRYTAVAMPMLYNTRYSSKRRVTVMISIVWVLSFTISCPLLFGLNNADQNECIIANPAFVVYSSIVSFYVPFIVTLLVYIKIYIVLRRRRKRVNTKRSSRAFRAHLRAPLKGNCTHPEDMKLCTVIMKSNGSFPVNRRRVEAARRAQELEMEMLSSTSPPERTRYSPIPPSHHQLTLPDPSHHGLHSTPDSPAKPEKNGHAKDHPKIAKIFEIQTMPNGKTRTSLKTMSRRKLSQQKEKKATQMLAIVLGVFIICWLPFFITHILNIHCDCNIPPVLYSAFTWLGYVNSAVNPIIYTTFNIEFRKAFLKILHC
#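 DiscoveRx PathHunter D2 beta-arrestin cells (2,100/well) attached overnight, then compound-stimulated 90 min at 37 C in HBSS/10 mM HEPES/0.1% Tween-20 buffer; beta-galactosidase complementation read by luminescence after 1 h at ambient temperature. Dopamine 57 uM final (EC100) as control.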
# D2 antag: antagonists of human D2 dopamine receptor; P14416; HEK293 TREx D2 cells, calcium flux, dopamine EC80; inhibition, % at 10 µM; 340,000 compounds, 2% hits; in the data active means inhibition above about 30%; inactive means below that, where a call was filed; further: 0% is about no effect
#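 Tetracycline-induced HEK293 TREx cells expressing D2 receptor forced-coupled to calcium signalling, loaded with no-wash calcium dye. Compounds added and calcium flux read 180 s, then dopamine added at EC80 and read a further 180 s.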
# D2 PAM-1: D2 dopamine receptor (human) potentiation | HEK293 T-REx D2, calcium flux, EC20 dopamine potentiation | potentiation, % at 10 µM | 340,000 compounds, 0.34% hits | AID 485347;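 active means potentiation over 3 SD above the plate norm, cut at about 30% in these data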; further: 0% is about no effect
#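 Cells plated with tetracycline inducer and held overnight at 30 C; calcium dye loaded 30–90 min at room temperature; baseline taken, compound added and read 180 s; EC20 dopamine then added and read 180 s.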
# D2 ag-2: agonists of human D2 dopamine receptor; HEK293 T-REx D2 cells, calcium flux agonist mode; activation, % at 2 µM; 340,000 compounds, 0.53% hits;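 active means activation over 3 SD above normal in the single-dose calcium agonist read, cut at about 30% in these data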; further: 0% is about no effect
#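 HEK293 Trex D2 cells, tetracycline-induced, o/n 30 C 5% CO2; no-wash Ca dye, RT 30–90 min; 10-cycle baseline, 23 nl cpd added, kinetic Ca read 180 s; agonist hits = positive Ca response.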
# D2 PAM-2: positive allosteric modulators of human D2 dopamine receptor; 360,000 compounds, 0.23% hits; DiscoveRx D2 beta-arrestin cells, luminescence, 90 min; 100% = 57 uM dopamine signal; potentiation, % (test concentration not listed); AID 624464; in the data active means potentiation above about 50%; inconclusive means mostly about 30% to 49%
#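 D2 cells co-treated with compound plus 50 nM dopamine (EC20) for 90 min at 37 deg C to detect potentiation. Beta-arrestin recruitment was read as enzyme-fragment luminescence after 1 h at ambient temperature. Full response was set by 57 uM dopamine.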
# * marks the source's active call; other numbers are inactive results; u = inconclusive; x = no result given. Only some compounds are listed: those with a hit (about 2.4% of all), similar ones and a draw of the others.
SMILES,D2 ag-1,D2 antag,D2 PAM-1,D2 ag-2,D2 PAM-2
CCc1noc(C)c1C(=O)NNC(=O)c1ccc(Br)cc1,-6,37*,-2,0,-2
CCCCN=C(C)C1=C(O)CSC1=O,0,-2,5,0,-1
CC1CN(CCCSc2ccc(Cl)cc2)CC(C)O1 (centres undefined),-2,11,-21,-2,-23
COc1ccc(N(C)S(=O)(=O)c2cccc(C(=O)NCC(c3cccs3)N(C)C)c2)cc1 (centres undefined),1,46*,-24,1,-37
COc1cc2c(=O)c(C(=O)c3ccc(C)c(C)c3)cn(Cc3ccccc3F)c2cc1OC,x,x,8,1,x
O=[N+]([O-])c1ccc(-n2nnnc2-c2ccccc2)c([N+](=O)[O-])c1,u,-2,-11,1,86*
CN(C)c1ccc(NC(=O)C2(c3cccs3)CCOCC2)cc1,x,x,9,x,x
CCc1cc2c(cc3c(=O)n(CC(=O)NCCCN4CCCCCC4)nc(CC)n32)s1,-6,33*,-21,-1,-1
CCc1ccccc1NC(=O)N1CCCC(CCC(=O)N(C)CCc2ccccn2)C1 (centres undefined),-2,33*,-8,-1,-4
Cc1ccc(C(=O)N/C(=C\c2sccc2C)C(=O)NCCCN2CCOCC2)cc1,-3,31*,-9,0,-11
O=C(COc1ccc(F)cc1)NC1CC(=O)N(c2ccc3c(c2)OCCO3)C1 (centres undefined),x,x,-20,0,x
CCCc1cc(=O)oc2c3c(ccc12)OCN(Cc1ccc(OC)cc1)C3,x,x,-11,-1,x
O=C(NCc1ccccc1)C(=O)NCC(c1ccc2c(c1)OCO2)N1CCOCC1 (centres undefined),x,x,10,-1,x
COc1ccccc1C1CCN(Cc2ccc(C)cc2)CC1,-3,95*,-27,-1,-14
CN(C)S(=O)(=O)c1cccc(C(=O)NCCOC(=O)c2cc(F)c(F)cc2Cl)c1,2,34*,14,0,-6
CCC1C(=O)N=C(SCC(=O)Nc2cccc3ccccc23)NC1=O (centres undefined),-1,6,-9,0,4
COC(=O)c1ccc(NC(=O)COc2cccc(-n3cnnn3)c2)cc1,-2,-8,-1,0,-2
Nc1nonc1-n1nnc(C(=O)N/N=C/c2cccc(Cl)c2)c1-c1ccc2c(c1)OCO2,-8,-36,1,1,-8
CCc1[nH]nc2c1C(c1ccc(C)o1)C(C#N)=C(N)O2 (centres undefined),-2,64*,-8,0,11
COc1cc(O)c(C(CCN2CCOCC2)c2ccc(N(C)C)cc2)c(OC)c1 (centres undefined),-1,-40,0,0,-10
Cc1nc(SCC(=O)Nc2cccc(Cl)c2)n[nH]1,-3,-14,30*,0,-6
Cc1c2cnn(CC(=O)N3CCCCC3)c(=O)c2c(C)n1Cc1ccc(Cl)cc1,x,x,-3,1,x
COc1ccccc1-n1nnnc1SCc1ccccc1,5,12,-6,-1,-17
CCOCCCNC(=O)c1cc2c(=O)[nH]c3ccccc3c2s1,u,58*,-13,39*,8
CCC(Cc1ccccc1)NC(=O)Cn1ncc2c3ccccc3n(Cc3ccccc3)c2c1=O (centres undefined),x,x,-1,0,x
SMILES,D2 ag-1,D2 antag,D2 PAM-1,D2 ag-2,D2 PAM-2
Cc1c(C)c2cc3c(c(C)c2oc1=O)OCN(CCc1ccccc1)C3,x,x,-17,x,x
CN(C)Cc1c(O)ccc2occ(C(=O)c3ccccc3)c12,2,-25,54*,0,-8
CSc1ccc2c(c1)C(N1CCN(C)CC1)Cc1ccccc1S2 (centres undefined),-4,81*,-27,2,-29
Cc1cccc(S(=O)Cc2ccc(C(=O)NC3CCN(Cc4ccccc4)CC3)o2)c1 (centres undefined),-7,44*,-19,0,-35
COCCCNCCCCOc1ccccc1-c1ccccc1,4,89*,-22,0,-31
OCCN1CCN(Cc2cc(Cl)c3cccnc3c2O)CC1,1,3,-9,0,-24
CCOC(=O)COc1cccc2c(=O)n(CC(=O)N3CCCCC3)ccc12,2,21,5,0,-4
COc1cc(CNCc2cc(OC)c(OC)c(OC)c2)cc(OC)c1,-1,30*,2,0,-3
O=C(CN1CCN(S(=O)(=O)c2ccc(Cl)cc2)CC1)Nc1ccc(F)cc1F,-1,39*,-7,1,1
Cc1ccc(SC[C@H](c2ccccc2)N2CCN(C)CCC2=O)cc1,-3,38*,1,-1,-20
CNC(=S)N/N=C/c1ccccc1OCC(=O)O,-3,31*,14,2,-5
Cn1c(=O)c2sccc2n2c(CCCC(=O)NCc3ccc(F)cc3)nnc12,-1,-12,33*,2,-8
COc1ccc2c(c1)Sc1ccccc1N2CCN(C)C,-4,40*,x,-2,-37
COCCCNC(=S)NC1CC2CCCC(C1)N2Cc1ccco1 (centres undefined),-1,-16,-16,0,-25
O=C(CC1SCCNC1=O)Nc1cc(Cl)cc(Cl)c1 (centres undefined),-1,x,x,x,-6
COc1ccc2c(c1)CC(C(=O)Nc1c(C)cc(C)cc1C)CO2 (centres undefined),x,x,6,0,x
Cc1ccc(/C=C/c2ccc(=O)n(Cc3ccc(Cl)cc3Cl)n2)cc1,-2,4,36*,0,-1
CC(C)(C)c1ccc(-c2noc(CCC(=O)Nc3cccnc3)n2)cc1,5,36*,-1,2,-1
Cc1ccc2c(C)c(C(=O)Nc3c(C)n(C)n(-c4ccccc4)c3=O)oc2c1C,45*,-7,7,14,26
S=C(c1c[nH]c2ccc(Br)cc12)N1CCOCC1,0,38*,-2,3,-4
Cc1ccc(C)c(NC(=S)/C(=C(\[O-])c2ccc(OC(F)F)cc2)[n+]2ccccc2)c1,-4,31*,11,1,-4
COc1ccc(N2C(N)=NC(N)=NC2(C)C)cc1,-3,-13,31*,-1,-4
CCc1nnc(SCc2cc(C)ccc2C)c2cc3sc(C)cc3n12,x,x,1,0,x

# Screening results deposited in PubChem BioAssay by National Center for Advancing Translational Sciences (NCATS).
